Data: the supplement of paper PMC7765376
Where a name gives a salt, the structure may show the parent alone. In all, about 1,500 compounds were measured (“Excess HSA synergy score (sum over dose matrix of excess over highest single agent)”: median about 43, lowest 2% from about -900 on). Many of the other results were omitted from the sample, so the lowest values are more common in it than they were.

Test system: PEO-1
Test: Excess HSA synergy score (sum over dose matrix of excess over highest single agent) (score (summed % response)); higher = less synergy / more antagonism (negative = synergy)
Conditions: 72 h, read-out: viability/apoptosis luminescence (CellTiter-Glo or Caspase3-Glo / not stated per table)
[1] = matrix design: 6x6, 5-fold dilutions (primary screen)
[2] = matrix design: 10x10, 9-step dilutions (confirmatory)

Row | SMILES | Excess HSA synergy score [1] | Excess HSA synergy score [2]
1 | CO[C@H]1CC[C@@H](O[C@H]2C[C@H]([C@]3(C)CC[C@]4(C[C@H](O)[C@@H](C)[C@@H]([C@@H](C)/C=C(\C)C(=O)[C@H](C)C[C@H](C)C(=O)O)O4)O3)O[C@]3(O[C@@H]([C@H]4O[C@@](O)(CO)[C@H](C)C[C@@H]4C)C[C@@H]3C)[C@@H]2C)O[C@@H]1C [Nanchangmycin] + CC[C@H](NC(=O)[C@H](C)NC)C(=O)N1C[C@@H](O)C[C@H]1Cc1c(-c2[nH]c3cc(F)ccc3c2C[C@@H]2C[C@H](O)CN2C(=O)[C@H](CC)NC(=O)[C@H](C)NC)[nH]c2cc(F)ccc12 [Birinapant] | -308 | -1080
2 | Cc1n[nH]c2ccc(-c3cncc(OC[C@@H](N)Cc4c[nH]c5ccccc45)c3)cc12 + CC[C@H](NC(=O)[C@H](C)NC)C(=O)N1C[C@@H](O)C[C@H]1Cc1c(-c2[nH]c3cc(F)ccc3c2C[C@@H]2C[C@H](O)CN2C(=O)[C@H](CC)NC(=O)[C@H](C)NC)[nH]c2cc(F)ccc12 [Birinapant] | -218 | 
3 | CC(C)CC(N(C)C)C1(c2ccc(Cl)cc2)CCC1 (stereo not drawn) [Sibutramine hydrochloride] + CC[C@H](NC(=O)[C@H](C)NC)C(=O)N1C[C@@H](O)C[C@H]1Cc1c(-c2[nH]c3cc(F)ccc3c2C[C@@H]2C[C@H](O)CN2C(=O)[C@H](CC)NC(=O)[C@H](C)NC)[nH]c2cc(F)ccc12 [Birinapant] | 96.7 | 
4 | CC1C=CC=CCCC=CC=CC=CC=CC(OC2OC(C)C(O)C(N)C2O)CC2OC(O)(CC(O)C(O)CCC(O)CC(O)CC(O)CC(=O)OC(C)C(C)C1O)CC(O)C2C(=O)O (stereo not drawn) [Nystatin] + CC[C@H](NC(=O)[C@H](C)NC)C(=O)N1C[C@@H](O)C[C@H]1Cc1c(-c2[nH]c3cc(F)ccc3c2C[C@@H]2C[C@H](O)CN2C(=O)[C@H](CC)NC(=O)[C@H](C)NC)[nH]c2cc(F)ccc12 [Birinapant] | 90.8 | 
5 | CC1(N2CCC(n3c([C@@H]4CCCNC4)nc4ccccc43)CC2)CCCCCCC1 + CC[C@H](NC(=O)[C@H](C)NC)C(=O)N1C[C@@H](O)C[C@H]1Cc1c(-c2[nH]c3cc(F)ccc3c2C[C@@H]2C[C@H](O)CN2C(=O)[C@H](CC)NC(=O)[C@H](C)NC)[nH]c2cc(F)ccc12 [Birinapant] | 152 | 
6 | O=C(O)C(=O)CBr [3-Bromopyruvate] + CC[C@H](NC(=O)[C@H](C)NC)C(=O)N1C[C@@H](O)C[C@H]1Cc1c(-c2[nH]c3cc(F)ccc3c2C[C@@H]2C[C@H](O)CN2C(=O)[C@H](CC)NC(=O)[C@H](C)NC)[nH]c2cc(F)ccc12 [Birinapant] | 97.1 | 
7 | CC[C@@H]1[C@@H](C)O[C@@](O)([C@@H](C)[C@H](O)[C@H](C)[C@H]2OC(=O)/C=C/C=C/[C@H](C)[C@@H]([C@@H](C)[C@@H](O)[C@H](C)[C@@]3(O)C[C@@H](O[C@H]4C[C@H](O)[C@H](O)[C@H](C)O4)[C@H](CC)[C@@H](C)O3)OC(=O)/C=C/C=C/[C@@H]2C)C[C@H]1O[C@H]1C[C@H](O)[C@H](O)[C@H](C)O1 [Azalomycin-B] + CC[C@H](NC(=O)[C@H](C)NC)C(=O)N1C[C@@H](O)C[C@H]1Cc1c(-c2[nH]c3cc(F)ccc3c2C[C@@H]2C[C@H](O)CN2C(=O)[C@H](CC)NC(=O)[C@H](C)NC)[nH]c2cc(F)ccc12 [Birinapant] | -24.5 | 
8 | CCNC(=O)C[C@@H]1N=C(c2ccc(Cl)cc2)c2cc(OC)ccc2-n2c(C)nnc21 + CC[C@H](NC(=O)[C@H](C)NC)C(=O)N1C[C@@H](O)C[C@H]1Cc1c(-c2[nH]c3cc(F)ccc3c2C[C@@H]2C[C@H](O)CN2C(=O)[C@H](CC)NC(=O)[C@H](C)NC)[nH]c2cc(F)ccc12 [Birinapant] | -120 | 
9 | CCOC(=O)Nc1ccc(NCc2ccc(F)cc2)cc1N [Retigabine] + CC[C@H](NC(=O)[C@H](C)NC)C(=O)N1C[C@@H](O)C[C@H]1Cc1c(-c2[nH]c3cc(F)ccc3c2C[C@@H]2C[C@H](O)CN2C(=O)[C@H](CC)NC(=O)[C@H](C)NC)[nH]c2cc(F)ccc12 [Birinapant] | 64.5 | 
10 | C[C@@]12OC(=O)[C@]1([C@@H](O)[C@@H]1C=CCCC1)NC(=O)[C@@H]2CCCl [Marizomib] + CC[C@H](NC(=O)[C@H](C)NC)C(=O)N1C[C@@H](O)C[C@H]1Cc1c(-c2[nH]c3cc(F)ccc3c2C[C@@H]2C[C@H](O)CN2C(=O)[C@H](CC)NC(=O)[C@H](C)NC)[nH]c2cc(F)ccc12 [Birinapant] | -95.7 | 
11 | CC(C)c1cccc(C(C)C)c1O [Propofol] + CC[C@H](NC(=O)[C@H](C)NC)C(=O)N1C[C@@H](O)C[C@H]1Cc1c(-c2[nH]c3cc(F)ccc3c2C[C@@H]2C[C@H](O)CN2C(=O)[C@H](CC)NC(=O)[C@H](C)NC)[nH]c2cc(F)ccc12 [Birinapant] | 6.44 | 
12 | CC(C)NC1CCn2c(=O)[nH]c3cccc(c32)C1O (stereo not drawn) [Zilpaterol] + CC[C@H](NC(=O)[C@H](C)NC)C(=O)N1C[C@@H](O)C[C@H]1Cc1c(-c2[nH]c3cc(F)ccc3c2C[C@@H]2C[C@H](O)CN2C(=O)[C@H](CC)NC(=O)[C@H](C)NC)[nH]c2cc(F)ccc12 [Birinapant] | 413 | 
13 | C[C@]12O[C@H](C[C@]1(O)CO)n1c3ccccc3c3c4c(c5c6ccccc6n2c5c31)CNC4=O [Lestaurtinib] + CC[C@H](NC(=O)[C@H](C)NC)C(=O)N1C[C@@H](O)C[C@H]1Cc1c(-c2[nH]c3cc(F)ccc3c2C[C@@H]2C[C@H](O)CN2C(=O)[C@H](CC)NC(=O)[C@H](C)NC)[nH]c2cc(F)ccc12 [Birinapant] | -142 | 
14 | N=c1c2c(-c3ccccc3)c(-c3ccccc3)n(Cc3ccccc3)c2ncn1[C@H]1CC[C@H](O)CC1 + CC[C@H](NC(=O)[C@H](C)NC)C(=O)N1C[C@@H](O)C[C@H]1Cc1c(-c2[nH]c3cc(F)ccc3c2C[C@@H]2C[C@H](O)CN2C(=O)[C@H](CC)NC(=O)[C@H](C)NC)[nH]c2cc(F)ccc12 [Birinapant] | -361 | 
15 | O=C(N[C@H]1CN2CCC1CC2)c1ccc(Cl)cc1 + CC[C@H](NC(=O)[C@H](C)NC)C(=O)N1C[C@@H](O)C[C@H]1Cc1c(-c2[nH]c3cc(F)ccc3c2C[C@@H]2C[C@H](O)CN2C(=O)[C@H](CC)NC(=O)[C@H](C)NC)[nH]c2cc(F)ccc12 [Birinapant] | 162 | 
16 | C/C=C(/C)C(=O)O[C@H]1C(C)=C2[C@H]([C@@H]1OC(=O)CCCCCCC)[C@@](C)(OC(C)=O)C[C@H](OC(=O)CCC)[C@@]1(O)[C@H]2OC(=O)[C@@]1(C)O [Thapsigargin] + CC[C@H](NC(=O)[C@H](C)NC)C(=O)N1C[C@@H](O)C[C@H]1Cc1c(-c2[nH]c3cc(F)ccc3c2C[C@@H]2C[C@H](O)CN2C(=O)[C@H](CC)NC(=O)[C@H](C)NC)[nH]c2cc(F)ccc12 [Birinapant] | -265 | -912
17 | CC(C)[C@]12O[C@H]1[C@@H]1O[C@]13[C@]1(O[C@H]1C[C@H]1C4=C(CC[C@@]13C)C(=O)OC4)[C@@H]2O [Triptolide] + CC[C@H](NC(=O)[C@H](C)NC)C(=O)N1C[C@@H](O)C[C@H]1Cc1c(-c2[nH]c3cc(F)ccc3c2C[C@@H]2C[C@H](O)CN2C(=O)[C@H](CC)NC(=O)[C@H](C)NC)[nH]c2cc(F)ccc12 [Birinapant] | -151 | -1170
18 | CO/C1=C\C(C)=C\[C@@H](C)[C@@H](O)[C@@H](C)C/C(C)=C/C=C/[C@H](OC)[C@@H]([C@@H](C)[C@@H](O)[C@H](C)[C@@]2(O)C[C@@H](O)[C@H](C)[C@@H](C(C)C)O2)OC1=O [Bafilomycin A1] + CC[C@H](NC(=O)[C@H](C)NC)C(=O)N1C[C@@H](O)C[C@H]1Cc1c(-c2[nH]c3cc(F)ccc3c2C[C@@H]2C[C@H](O)CN2C(=O)[C@H](CC)NC(=O)[C@H](C)NC)[nH]c2cc(F)ccc12 [Birinapant] |  | -1470
19 | CC1=C2C[C@H]3[C@@H](CC=C4C[C@@H](O)CC[C@@]43C)[C@@H]2CC[C@]12O[C@@H]1C[C@H](C)CN[C@H]1[C@H]2C [Cyclopamine] + CC[C@H](NC(=O)[C@H](C)NC)C(=O)N1C[C@@H](O)C[C@H]1Cc1c(-c2[nH]c3cc(F)ccc3c2C[C@@H]2C[C@H](O)CN2C(=O)[C@H](CC)NC(=O)[C@H](C)NC)[nH]c2cc(F)ccc12 [Birinapant] | 82.1 | 
20 | CC[C@@]1([C@@H]2O[C@@H]([C@H]3O[C@@](O)(CO)[C@H](C)C[C@@H]3C)C[C@@H]2C)CC[C@H]([C@]2(C)CC[C@]3(C[C@H](O)[C@@H](C)[C@@H]([C@@H](C)[C@@H](OC)[C@H](C)C(=O)O)O3)O2)O1 [Monensin sodium salt] + CC[C@H](NC(=O)[C@H](C)NC)C(=O)N1C[C@@H](O)C[C@H]1Cc1c(-c2[nH]c3cc(F)ccc3c2C[C@@H]2C[C@H](O)CN2C(=O)[C@H](CC)NC(=O)[C@H](C)NC)[nH]c2cc(F)ccc12 [Birinapant] | -104 | 
